Experimental findings from PubChem BioAssay (EPA / NIEHS) are described below.

Assay [1] addresses Nuclear receptor subfamily 1 group I member 2 (Homo sapiens) (UniProt O75469). Briefly: NVS_NR_hPXR: NovaScreen (NVS) Nuclear Receptor Binding Assay for human Pregnane X Receptor (PXR) (AID 2283365).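 Also: a drop in FRET signal versus DMSO baseline means the compound binds.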 The procedure, abridged:
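Read-out: TR-FRET, human PXR, 2 h post-dosing, cell-free. Loss of signal vs DMSO taken as binding activity; 25 uM primary, concentration series secondary.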

Assay [2] deals with Agonist Androgen Response Element (ARE), AR (gene 367) (UniProt P10275). Briefly: OT_AR_ARELUC_AG_1440: Odyssey Thera (OT) 24-hour CHO-K1 Luciferase Assay for Agonist Androgen Response Element (ARE) (AID 2283379). The procedure, abridged:
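Agonist mode, 24 h exposure in CHO-K1 ARE-luciferase cells; values reflect luminescence induction over vehicle.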

Assay [3] addresses guinea pig Sigma Receptor, Non-selective Binding, SIGMAR1 (gene 100135589) (UniProt Q60492). Briefly: NVS_OR_gSIGMA_NonSelective: NovaScreen (NVS) Nuclear Receptor Binding Assay for guinea pig Sigma Receptor, Non-selective Binding (AID 2283367). In short, it runs like this: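 gp brain membr., radioligand displacement, 1 h, filtration + scint. counting; DMSO = baseline; 25 uM x2 primary, conc.-response confirm.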

Assay [4] concerns the target rat Serotonin Transporter (SERT), Slc6a4 (gene 25553) (UniProt P31652). Briefly: NVS_TR_rSERT: NovaScreen (NVS) Transporter Assay for rat Serotonin Transporter (SERT) (AID 2283375). The procedure, abridged:
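Using rat forebrain membrane SERT, test chemicals compete with a radioligand for 1 hour, and bound counts are taken by filter-based scintillation. Screening starts at 25 uM in duplicate, followed by concentration series for actives.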

The target in assay [5] is Glucocorticoid receptor (Homo sapiens) (UniProt P04150). Put plainly: NVS_NR_hGR: NovaScreen (NVS) Nuclear Receptor Binding Assay for human Glucocorticoid Receptor (GR) (AID 2283363).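 As to AC50: activity is loss of specific radioligand binding signal relative to DMSO.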 The procedure, abridged: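 Competitive displacement of a labelled ligand was measured on cell-free receptor preparations after 16 h exposure. Initial testing used 25 uM in duplicate with plate controls; confirmed actives went into concentration series.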

The target in assay [6] is Peroxisome proliferator-activated receptor gamma (Homo sapiens) (UniProt P37231). Put plainly: NVS_NR_hPPARg: NovaScreen (NVS) Nuclear Receptor Binding Assay for human Peroxisome Proliferator-activated Receptor gamma (PPARg) (AID 2283370). The procedure, abridged: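 Extracted receptor protein, cell-free; compound incubated 2 h then fluorescence polarization read. Baseline: DMSO. Actives from 25 uM duplicate screen re-run across concentrations.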

The target of assay [7] is rat Androgen Receptor (AR), Ar (gene 24208) (UniProt P15207). Briefly: NVS_NR_rAR: NovaScreen (NVS) Nuclear Receptor Binding Assay for rat Androgen Receptor (AR) (AID 2283366). In short, it runs like this: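 Cell-free radioligand binding on extracts of prostate from testosterone-pretreated rats, read by filter-based scintillation counting 18 h after dosing. Loss of bound signal fitted positively versus DMSO; primary screen in duplicate at 25 uM, actives followed up in concentration series.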

Assay [8] deals with human Norepinephrine Transporter (NET), SLC6A2 (gene 6530) (UniProt P23975). Briefly: NVS_TR_hNET: NovaScreen (NVS) Transporter Assay for human Norepinephrine Transporter (NET) (AID 2283377).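 Also: cell-free membrane protein extracted from CHO cells expressing human NET.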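 As to AC50: displacement of radioligand from human NET seen as loss of scintillation signal.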 The procedure, abridged:
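Scintillation counts of filter-retained radioligand served as the readout, taken 1 h post-dosing in a cell-free CHO-derived system. Test chemicals ran first at 25 uM in duplicate; confirmed hits were retested across concentrations.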

The target in assay [9] is human Dopamine Transporter (DAT), SLC6A3 (gene 6531) (UniProt Q01959). Put plainly: NVS_TR_hDAT: NovaScreen (NVS) Transporter Assay for human Dopamine Transporter (DAT) (AID 2283374).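 Also: activity means loss of bound radioligand signal relative to DMSO.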 The procedure, abridged:
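Test chemicals were first screened in duplicate at 25 uM, with actives retested as concentration series. Displacement of a specific radioligand from cell-free human dopamine transporter was measured after 1 h by filtration and scintillation counting.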

Assay [10] deals with mouse Estrogen Receptor alpha (Era), Esr1 (gene 13982) (UniProt P19785). Put plainly: NVS_NR_mERa: NovaScreen (NVS) Nuclear Receptor Binding Assay for mouse Estrogen Receptor alpha (Era) (AID 2283378).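 Also: hit means loss of bound radioligand signal relative to DMSO.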 The procedure, abridged: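 Measurements come from scintillation counting after filtration, taken 18 hours after chemicals were added to a cell-free mouse Era preparation with radioligand. Screening was duplicate at 25 uM, with concurrent positive and negative controls and confirmatory concentration series for actives.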

Inconclusive results are not listed. Calls of active or inactive are those of the source. The calls were made as follows: active = hit-call score of the fitted dose curve at least 0.9, where 1 is the maximum; inconclusive = response in the unintended direction; inactive = score below 0.9.

Sequence of Nuclear receptor subfamily 1 group I member 2 (Homo sapiens) (O75469 whole entry, looked up): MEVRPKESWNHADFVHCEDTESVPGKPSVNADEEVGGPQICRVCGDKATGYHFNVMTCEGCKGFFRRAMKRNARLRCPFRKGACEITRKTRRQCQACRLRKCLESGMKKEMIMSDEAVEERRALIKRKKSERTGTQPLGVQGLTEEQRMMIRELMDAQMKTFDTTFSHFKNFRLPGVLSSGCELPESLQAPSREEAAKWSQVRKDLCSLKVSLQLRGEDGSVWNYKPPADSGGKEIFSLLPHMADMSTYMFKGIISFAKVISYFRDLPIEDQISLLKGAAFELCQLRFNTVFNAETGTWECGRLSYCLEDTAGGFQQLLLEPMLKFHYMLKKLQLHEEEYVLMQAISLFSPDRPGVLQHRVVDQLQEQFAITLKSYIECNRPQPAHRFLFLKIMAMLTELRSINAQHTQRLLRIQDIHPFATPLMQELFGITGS
Sequence of human Norepinephrine Transporter (NET), SLC6A2 (gene 6530) (P23975 whole entry, looked up): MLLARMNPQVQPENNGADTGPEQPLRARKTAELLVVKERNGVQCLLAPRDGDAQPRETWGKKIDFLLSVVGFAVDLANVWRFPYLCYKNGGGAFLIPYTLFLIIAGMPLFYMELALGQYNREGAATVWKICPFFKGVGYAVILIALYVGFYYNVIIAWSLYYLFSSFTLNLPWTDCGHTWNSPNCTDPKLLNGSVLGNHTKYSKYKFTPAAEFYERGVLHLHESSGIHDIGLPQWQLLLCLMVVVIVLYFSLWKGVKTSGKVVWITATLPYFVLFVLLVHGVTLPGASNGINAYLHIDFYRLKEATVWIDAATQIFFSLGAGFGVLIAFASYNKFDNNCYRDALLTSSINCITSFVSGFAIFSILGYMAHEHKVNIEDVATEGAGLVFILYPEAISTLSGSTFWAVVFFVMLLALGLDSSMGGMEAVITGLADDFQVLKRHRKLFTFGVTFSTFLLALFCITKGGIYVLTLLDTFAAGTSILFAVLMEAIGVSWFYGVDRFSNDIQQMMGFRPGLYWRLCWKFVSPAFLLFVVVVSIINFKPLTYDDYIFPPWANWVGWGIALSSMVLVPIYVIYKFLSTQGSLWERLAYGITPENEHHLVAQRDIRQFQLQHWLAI
Sequence of Glucocorticoid receptor (Homo sapiens) (P04150 whole entry, looked up): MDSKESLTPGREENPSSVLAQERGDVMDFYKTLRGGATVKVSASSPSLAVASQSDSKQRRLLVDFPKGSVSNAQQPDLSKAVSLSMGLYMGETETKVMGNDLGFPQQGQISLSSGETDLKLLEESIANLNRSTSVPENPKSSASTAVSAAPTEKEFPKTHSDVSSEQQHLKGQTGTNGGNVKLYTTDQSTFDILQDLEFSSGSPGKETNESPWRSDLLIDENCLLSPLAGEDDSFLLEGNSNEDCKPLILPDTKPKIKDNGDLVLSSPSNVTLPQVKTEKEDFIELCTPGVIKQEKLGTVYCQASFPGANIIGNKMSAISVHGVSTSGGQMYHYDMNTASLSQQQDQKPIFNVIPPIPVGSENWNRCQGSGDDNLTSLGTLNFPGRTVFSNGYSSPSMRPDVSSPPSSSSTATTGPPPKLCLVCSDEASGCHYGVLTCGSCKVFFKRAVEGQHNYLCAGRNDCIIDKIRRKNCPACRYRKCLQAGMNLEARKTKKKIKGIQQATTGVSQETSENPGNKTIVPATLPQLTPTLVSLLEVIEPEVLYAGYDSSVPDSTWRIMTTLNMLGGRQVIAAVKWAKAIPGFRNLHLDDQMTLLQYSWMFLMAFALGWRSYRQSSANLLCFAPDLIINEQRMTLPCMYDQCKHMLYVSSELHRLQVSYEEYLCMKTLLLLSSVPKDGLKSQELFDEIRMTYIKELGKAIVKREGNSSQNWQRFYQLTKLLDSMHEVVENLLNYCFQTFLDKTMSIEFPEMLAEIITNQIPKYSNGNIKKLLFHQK
Sequence of Agonist Androgen Response Element (ARE), AR (gene 367) (P10275 whole entry, looked up): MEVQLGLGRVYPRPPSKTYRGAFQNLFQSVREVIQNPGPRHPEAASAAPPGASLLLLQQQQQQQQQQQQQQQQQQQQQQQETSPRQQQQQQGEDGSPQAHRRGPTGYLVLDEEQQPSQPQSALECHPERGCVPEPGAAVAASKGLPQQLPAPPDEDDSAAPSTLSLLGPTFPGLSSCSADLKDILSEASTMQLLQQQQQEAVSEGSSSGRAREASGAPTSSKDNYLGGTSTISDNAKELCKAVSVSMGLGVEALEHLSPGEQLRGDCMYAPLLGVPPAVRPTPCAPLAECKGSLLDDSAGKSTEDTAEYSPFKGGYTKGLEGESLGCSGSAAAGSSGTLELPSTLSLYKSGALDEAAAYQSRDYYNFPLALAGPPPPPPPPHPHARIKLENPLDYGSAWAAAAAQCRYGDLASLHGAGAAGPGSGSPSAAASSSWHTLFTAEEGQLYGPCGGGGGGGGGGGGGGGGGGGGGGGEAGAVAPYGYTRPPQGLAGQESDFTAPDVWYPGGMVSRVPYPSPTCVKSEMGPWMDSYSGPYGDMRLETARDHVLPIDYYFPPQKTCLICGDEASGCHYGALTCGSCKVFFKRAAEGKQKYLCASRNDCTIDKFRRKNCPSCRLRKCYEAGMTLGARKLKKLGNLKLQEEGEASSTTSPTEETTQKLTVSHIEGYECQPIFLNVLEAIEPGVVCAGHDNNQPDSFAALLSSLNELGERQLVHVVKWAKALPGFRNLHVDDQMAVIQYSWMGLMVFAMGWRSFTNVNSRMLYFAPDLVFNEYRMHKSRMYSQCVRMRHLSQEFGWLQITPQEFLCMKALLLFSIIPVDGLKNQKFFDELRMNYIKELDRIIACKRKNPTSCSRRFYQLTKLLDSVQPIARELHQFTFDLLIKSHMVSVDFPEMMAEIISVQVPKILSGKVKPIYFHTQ
Sequence of guinea pig Sigma Receptor, Non-selective Binding, SIGMAR1 (gene 100135589) (Q60492 whole entry, looked up): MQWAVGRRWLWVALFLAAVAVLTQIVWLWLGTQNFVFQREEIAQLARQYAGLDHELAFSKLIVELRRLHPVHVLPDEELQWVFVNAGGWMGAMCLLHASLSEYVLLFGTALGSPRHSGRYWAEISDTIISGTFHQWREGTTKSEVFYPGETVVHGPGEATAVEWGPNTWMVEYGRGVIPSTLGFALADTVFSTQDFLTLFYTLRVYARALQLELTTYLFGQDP
Sequence of human Dopamine Transporter (DAT), SLC6A3 (gene 6531) (Q01959 whole entry, looked up): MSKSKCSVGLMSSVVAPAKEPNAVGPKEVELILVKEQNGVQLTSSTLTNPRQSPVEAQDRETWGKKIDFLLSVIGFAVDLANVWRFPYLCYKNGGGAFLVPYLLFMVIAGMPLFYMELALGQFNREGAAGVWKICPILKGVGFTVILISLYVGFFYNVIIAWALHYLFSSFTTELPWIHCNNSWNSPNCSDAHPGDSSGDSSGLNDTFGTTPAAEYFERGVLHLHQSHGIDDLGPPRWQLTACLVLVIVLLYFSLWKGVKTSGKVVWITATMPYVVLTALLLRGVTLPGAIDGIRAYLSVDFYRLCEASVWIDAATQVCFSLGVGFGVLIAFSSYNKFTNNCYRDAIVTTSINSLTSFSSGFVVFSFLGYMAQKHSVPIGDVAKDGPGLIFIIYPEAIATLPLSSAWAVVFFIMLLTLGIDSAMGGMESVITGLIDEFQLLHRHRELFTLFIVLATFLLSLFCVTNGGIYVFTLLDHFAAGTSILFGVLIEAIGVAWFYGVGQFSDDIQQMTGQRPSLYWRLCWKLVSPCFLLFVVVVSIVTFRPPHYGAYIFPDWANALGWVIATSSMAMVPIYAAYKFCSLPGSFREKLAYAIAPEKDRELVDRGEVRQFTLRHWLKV
Sequence of mouse Estrogen Receptor alpha (Era), Esr1 (gene 13982) (P19785 whole entry, looked up): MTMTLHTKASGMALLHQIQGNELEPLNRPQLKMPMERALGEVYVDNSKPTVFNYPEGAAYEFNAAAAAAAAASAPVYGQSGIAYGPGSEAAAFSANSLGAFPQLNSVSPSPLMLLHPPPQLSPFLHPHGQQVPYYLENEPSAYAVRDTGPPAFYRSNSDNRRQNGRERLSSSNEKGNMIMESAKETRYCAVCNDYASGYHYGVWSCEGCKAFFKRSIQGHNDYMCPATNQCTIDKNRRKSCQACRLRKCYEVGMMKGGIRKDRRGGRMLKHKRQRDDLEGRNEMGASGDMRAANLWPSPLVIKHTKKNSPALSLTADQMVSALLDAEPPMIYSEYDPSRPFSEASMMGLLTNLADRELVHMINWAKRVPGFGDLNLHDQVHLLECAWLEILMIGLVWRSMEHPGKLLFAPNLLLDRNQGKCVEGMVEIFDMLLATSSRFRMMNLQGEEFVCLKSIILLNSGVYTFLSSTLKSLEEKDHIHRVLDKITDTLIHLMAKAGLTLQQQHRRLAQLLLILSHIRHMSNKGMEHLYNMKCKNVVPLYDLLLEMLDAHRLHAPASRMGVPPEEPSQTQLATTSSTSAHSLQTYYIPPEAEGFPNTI
Sequence of Peroxisome proliferator-activated receptor gamma (Homo sapiens) (P37231 whole entry, looked up): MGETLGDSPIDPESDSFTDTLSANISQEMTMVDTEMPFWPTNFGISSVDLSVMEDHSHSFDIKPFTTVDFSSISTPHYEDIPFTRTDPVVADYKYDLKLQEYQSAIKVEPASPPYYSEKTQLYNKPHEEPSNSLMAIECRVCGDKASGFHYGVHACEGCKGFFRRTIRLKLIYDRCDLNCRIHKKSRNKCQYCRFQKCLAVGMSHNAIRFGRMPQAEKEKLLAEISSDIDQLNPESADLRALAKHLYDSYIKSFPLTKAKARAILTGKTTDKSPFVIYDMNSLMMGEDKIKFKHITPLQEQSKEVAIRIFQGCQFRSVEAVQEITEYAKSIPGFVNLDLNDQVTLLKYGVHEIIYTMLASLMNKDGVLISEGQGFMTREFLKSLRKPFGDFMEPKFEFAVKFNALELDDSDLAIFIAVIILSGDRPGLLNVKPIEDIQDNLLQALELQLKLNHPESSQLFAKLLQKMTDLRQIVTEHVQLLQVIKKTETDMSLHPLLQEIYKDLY

`O=c1cc(-c2ccccc2)oc2cc(O)cc(O)c12`: the outcome in assay [1] and in assay [2] was inactive. What is called AC50 is the concentration giving half of the maximal activity seen. Take `O=C=NC1CCC(CC2CCC(N=C=O)CC2)CC1` (stereo not given): in assay [3], the AC50 is 16.5 µM (active). Also, the compound was called inactive in assay [4].

For the compound `CC(=O)O[C@]1(C(C)=O)CC[C@H]2[C@@H]3C[C@H](C)C4=CC(=O)CC[C@]4(C)[C@H]3CC[C@@]21C`, in assay [5], the AC50 was 0.00114 µM (active). Take `CC(C)C[C@H]1C(=O)N2CCC[C@H]2[C@]2(O)O[C@](NC(=O)[C@@H]3C=C4c5cccc6[nH]c(Br)c(c56)C[C@H]4N(C)C3)(C(C)C)C(=O)N12`: the AC50 in assay [5] was 1.44 µM (active); in assay [1], 1.04 µM (active). For `c1ccc2sc(SN(C3CCCCC3)C3CCCCC3)nc2c1`, the AC50 in assay [3] is 5.3 µM (active). Consider `CCCCC(CC)COC(=O)/C=C\C(=O)OCC(CC)CCCC` (stereo not given), for which, in assay [6], the call was inactive. Consider `CCCCCC(CO)CCC` (stereo not given), for which the outcome in assay [6] was inactive. On to `O=C1OC2(c3cc(Br)c(O)c(Br)c3Oc3c2cc(Br)c(O)c3Br)c2c(Cl)c(Cl)c(Cl)c(Cl)c21`, for which, in assay [5], the AC50 is 3.83 µM (active).

Consider `CC(C)c1cccc(O)c1`, for which, in assay [1], the compound was classed as inactive. As to `CCC/C=C/C=O`, the compound was called inactive in assay [1], in assay [6] and in assay [2]. In the case of `CSc1nc(NC2CC2)nc(NC(C)(C)C)n1`, the AC50 in assay [1] is 3.05 µM (active).

As for `CCCCCCCCCCCCCOS(=O)(=O)O`, the AC50 in [5] is 2.94 µM (active); in assay [7], 1.7 µM (active); in assay [6], 0.832 µM (active). Further, the compound was called inactive in assay [1] and in [2].

On to `COc1cc(C(C)(C)C)c(O)c(C(C)(C)C)c1`, for which the compound was classed as inactive in assay [1]. Regarding `CCCC/C=C\CCCCCCCCCC=O`, the result in assay [1] and in assay [6] was inactive. On to `c1ccc2[nH]ccc2c1`, for which the compound was classed as inactive in assay [1] and in assay [2]. Regarding `Cc1ccc(C=O)cc1`, in assay [5], the call was inactive. `O=P(c1ccccc1)(c1ccccc1)c1ccccc1`: the AC50 in assay [3] was 6.83 µM (active). For the compound `CC(C)=CCO`, the compound was classed as inactive in assay [3].

For `C#C[C@]1(O)CC[C@H]2[C@@H]3CCC4=Cc5oncc5C[C@]4(C)[C@H]3CC[C@@]21C`, the AC50 in assay [5] was 0.319 µM (active).

Turning to `CC(C)(C#N)c1cc(Cn2cncn2)cc(C(C)(C)C#N)c1`, in assay [1], the compound was classed as inactive. For `COc1c(Cl)c(Cl)c(Cl)c(Cl)c1Cl`, the result in [1] was inactive. As to `CCn1c2ccccc2c2cc(N)ccc21`, the values for the AC50 in assay [3], in [4] and in assay [8] were 12.3 µM (active), 39.3 µM (active) and 12.3 µM (active), respectively.

Take `CC(C)=CCCC(C)=CCCC(C)=CCO`: the outcome in [1] was inactive. On to `NC(=O)NC1NC(=O)NC1=O` (stereo not given), for which the outcome in assay [1] was inactive. On to `CCCCCCCCCCCCCC(=O)O`, for which the compound was classed as inactive in assay [6]. Turning to `CCC(=O)/C=C/C1C(C)=CCCC1(C)C` (stereo not given), the call in assay [1] was inactive. Turning to `CCCCCCCCCCCCCCCC(=O)OC[C@H](O)[C@H]1OC(=O)C(O)=C1O`, the outcome in assay [1] and in assay [2] was inactive. The AC50 in [6] is 25 µM (active). `CCCCC[Si](OCC)(OCC)OCC`: the result in [1] was inactive. As for `O=C(Oc1ccccc1)c1ccc(O)cc1`, the outcome in assay [6] was inactive.

Consider `O=C1C(c2[nH]c3ccc(S(=O)(=O)O)cc3c2O)=Nc2ccc(S(=O)(=O)O)cc21`, for which the outcome in [6] was inactive.

Regarding `CNC[C@H](O)c1cccc(O)c1`, the AC50 in assay [9] was 25 µM (active). On to `COc1ccc(O)cc1`, for which the compound was classed as inactive in assay [2].

With `C[Si](O[Si](C)(C)C)O[Si](C)(C)C`, in assay [2], the outcome was inactive. On to `BrC1CCC(Br)C(Br)CCC(Br)C(Br)CCC1Br` (stereo not given), for which the compound was classed as inactive in assay [6] and in [2]. Turning to `Nc1cc([N+](=O)[O-])ccc1Cl`, the call in assay [8] was inactive. For the compound `O=C(Cl)c1cccc(C(=O)Cl)c1`, the call in [9] was inactive. With `COc1cc2ncnc(Nc3cccc(Cl)c3)c2cc1OC`, in assay [8], the AC50 was 1.77 µM (active). With `Cc1cccc(C)c1C`, the compound was classed as inactive in assay [4]. Consider `CCCCCCCCC=O`, for which, in assay [10], the compound was classed as inactive.

`CCCc1c(OCCCOc2ccc(OCC(=O)O)cc2)ccc(C(C)=O)c1O`: the outcome in [10] was inactive. With `CC1COc2ccccc2N1C(=O)C(Cl)Cl` (stereo not given), the AC50 in assay [10] was 1.88 µM (active). With `O=C[C@@H](O)[C@H](O)[C@H](O)CO`, the compound was called inactive in assay [6]. Besides, the AC50 in assay [2] was 1.26 µM (active). `CCCCCCCCCC=O`: the result in [10] was inactive. As for `c1cc(C(c2ccc(OCC3CO3)cc2)c2ccc(OCC3CO3)cc2)ccc1OCC1CO1` (stereo not given), the compound was classed as inactive in assay [10].

In the case of `NC(=O)Nc1ccc(Cl)cc1`, the call in [10] was inactive. Regarding `O=C(O)CCSCCC(=O)O`, the call in assay [10] was inactive. Take `OC1OC[C@@H](O)[C@H](O)[C@H]1O` (stereo not given in full): the compound was classed as inactive in [6]. As to `Clc1ccc2c(c1)C(N1CCNCC1)=Nc1ccccc1O2`, the compound was classed as inactive in assay [10]. For the compound `CCCCCCCCCCCCCCCC(=O)O`, the compound was called inactive in [6].

As to `c1ccc(CCCc2ccccn2)cc1`, in assay [6], the outcome was inactive. For `Cc1cc(C2(c3cc(C)c(O)cc3C)OS(=O)(=O)c3ccccc32)c(C)cc1O`, the result in assay [10] was inactive.

Regarding `OCCN1CCNCC1`, the outcome in assay [6] was inactive.

`CN(CCOc1ccc(CC2SC(=O)NC2=O)cc1)c1ccccn1` (stereo not given): the concentration at half-maximal activity (AC50) in assay [4] was 2.07 µM (active). As for `CC(C)CCCCCCCOC(=O)c1ccc(C(=O)OCCCCCCCC(C)C)c(C(=O)OCCCCCCCC(C)C)c1`, in [6], the result was inactive.

With `Cc1ccc(O)c(C(C)(C)C)c1`, in [9], the AC50 was 25 µM (active). Take `CCCOCC(C)O` (stereo not given): the call in [2] was inactive. Take `O=C1c2ccccc2C(=O)N1SC1CCCCC1`: in assay [10], the compound was classed as inactive. Consider `O=Nc1ccc(Nc2ccccc2)cc1`, for which the outcome in assay [6] and in assay [2] was inactive. Further, the AC50 in assay [10] was 46.4 µM (active). Take `COC(C)CCO` (stereo not given): the outcome in assay [6] was inactive. On to `CCN(CC)c1ccc(C(=C2C=CC(=[N+](CC)CC)C=C2)c2ccc(S(=O)(=O)O)cc2S(=O)(=O)[O-])cc1`, for which the call in assay [2] was inactive. With `COC(=O)C1=C(C)NC(C)=C(C(=O)OCCN(C)Cc2ccccc2)C1c1cccc([N+](=O)[O-])c1` (stereo not given), the call in assay [10] was inactive.
